What follows are sequences tested against RAET1E (assay: pooled miR-30 sensor sort-seq; sequence = guide strand). Conditions: shRNA.
Sequence TTCATGATTAATTACTGTCCAG has a sensor-assay potency score (higher = more potent) of -0.655.
In the case of TTTATAGTGAAGTTGAAGCAAA, the sensor-assay potency score (higher = more potent) is reported as -1.04.
In the case of TTGTTGTCACTGTTGTACTGAA, the sensor-assay potency score (higher = more potent) is reported as -0.561.
TTACTGGTGACACTGTCGGTTC gave a sensor-assay potency score (higher = more potent) of -0.629.
TTCACGTTGACAAAACATCTCG showed a sensor-assay potency score (higher = more potent) of -0.11.
In the case of TTGACCATGTTGTTGTCACTGT, the sensor-assay potency score (higher = more potent) is reported as 0.253.
TTTACTGGTGACACTGTCGGTT showed a sensor-assay potency score (higher = more potent) of 0.119.
With TCATGATTAATTACTGTCCAGG the sensor-assay potency score (higher = more potent) was -0.855.
For TTTGATGTCACAAAGGAGCATC, the sensor-assay potency score (higher = more potent) was -0.244.
In the case of TTGACAAAACATCTCGACTTGC, the sensor-assay potency score (higher = more potent) is reported as -0.439.
In the case of TATCTGAAGCATTTACTGGTGA, the sensor-assay potency score (higher = more potent) is reported as 0.282.
TTCCATGTCTCCTTGATCTTAC was tested, and the sensor-assay potency score (higher = more potent) was -0.262.

These sequences were tested against RAI2 in the same assay as above. Conditions: shRNA.
Work on TTTAACTTTATGCTCCGGTTTT yielded a sensor-assay potency score (higher = more potent) of -1.48.
TCGACAGAGACAATGACCTTGG gave a sensor-assay potency score (higher = more potent) of -0.196.
TTCTTTAACTTTATGCTCCGGT gave a sensor-assay potency score (higher = more potent) of 0.268.
Work on TTTCTTTAACTTTATGCTCCGG yielded a sensor-assay potency score (higher = more potent) of -0.775.
TTTATAAAACCAATGCACCTTT was tested, and the sensor-assay potency score (higher = more potent) was -0.626.
In the case of TTCAGAACTCTGAGGCACCGGG, the sensor-assay potency score (higher = more potent) is reported as -0.474.
For TTGTTGTGGATGGTACTGGAGG, the sensor-assay potency score (higher = more potent) was -0.912.
TTGAGCTCTGGTGCGGAGCTTC showed a sensor-assay potency score (higher = more potent) of -0.528.
Sequence TCAGCCTTGACTTCGCCGCTGG has a sensor-assay potency score (higher = more potent) of -0.358.
Work on TTGAAGGAGAAGTTTTTGGTGG yielded a sensor-assay potency score (higher = more potent) of -0.107.
TCGGATTGAGCTCTGGTGCGGA was tested, and the sensor-assay potency score (higher = more potent) was -0.201.
With TTTTCAGCCTTGACTTCGCCGC the sensor-assay potency score (higher = more potent) was -0.377.

These sequences were tested against RANBP9 in the same assay as above. Conditions: shRNA.
For TAACAGGATAACTGTCTTGAGA, the sensor-assay potency score (higher = more potent) was -1.15.
In the case of TTGCTTGCAGCTCTCGTCCAAA, the sensor-assay potency score (higher = more potent) is reported as -0.93.
TTTCTTTCAAGTAAACTTGGGT gave a sensor-assay potency score (higher = more potent) of -0.134.
TACTACAACTTTCAAAACCTGA gave a sensor-assay potency score (higher = more potent) of -0.44.
TAATTCTTCTAGAACGGTCTGG gave a sensor-assay potency score (higher = more potent) of 0.443.
In the case of TAGTAGACTGAATGCATCCTTC, the sensor-assay potency score (higher = more potent) is reported as -0.448.
TTGGACTACTAAAAGGTCGAGG was tested, and the sensor-assay potency score (higher = more potent) was -0.167.
TTTTGTATCATGGTCTGCCATT showed a sensor-assay potency score (higher = more potent) of -1.46.
TAACTGTCTTGAGACTTTGGAC gave a sensor-assay potency score (higher = more potent) of -0.743.
Sequence TTCGGTGTCACAATCTTCCATT has a sensor-assay potency score (higher = more potent) of -0.713.
TAGCTGAACTTGTCCTTCGGGC was tested, and the sensor-assay potency score (higher = more potent) was -0.541.

Each sequence was assayed against RANGAP1 in the same assay as above. Conditions: shRNA.
In the case of TTCACTCTTGAGCAGACCCATG, the sensor-assay potency score (higher = more potent) is reported as -1.41.
In the case of TAATCACATCTTTAGCATCTTC, the sensor-assay potency score (higher = more potent) is reported as -0.22.
Sequence TTGAACACAGATGACACCTTTA has a sensor-assay potency score (higher = more potent) of -0.0745.
In the case of TCACATCTTTAGCATCTTCTGC, the sensor-assay potency score (higher = more potent) is reported as -0.932.

Source: the OligoGym collection
Also: reference of the scale not given here.
